{"source": "ChEMBL document CHEMBL1201862", "about": "“PubChem BioAssay data set” (2004)", "note": "Hit rate of the full screen: of about 400,000 compounds, about 2,100 (0.53%) were called active. Roughly 14% stayed inconclusive and do not appear here. The sample holds actives, similar compounds and a random draw of the others, so the mix is not that of the screen. No rule for the calls is given here."}
{"target": "Ataxin-2 (Homo sapiens) (UniProt Q99700)", "sequence (Q99700 whole entry)": "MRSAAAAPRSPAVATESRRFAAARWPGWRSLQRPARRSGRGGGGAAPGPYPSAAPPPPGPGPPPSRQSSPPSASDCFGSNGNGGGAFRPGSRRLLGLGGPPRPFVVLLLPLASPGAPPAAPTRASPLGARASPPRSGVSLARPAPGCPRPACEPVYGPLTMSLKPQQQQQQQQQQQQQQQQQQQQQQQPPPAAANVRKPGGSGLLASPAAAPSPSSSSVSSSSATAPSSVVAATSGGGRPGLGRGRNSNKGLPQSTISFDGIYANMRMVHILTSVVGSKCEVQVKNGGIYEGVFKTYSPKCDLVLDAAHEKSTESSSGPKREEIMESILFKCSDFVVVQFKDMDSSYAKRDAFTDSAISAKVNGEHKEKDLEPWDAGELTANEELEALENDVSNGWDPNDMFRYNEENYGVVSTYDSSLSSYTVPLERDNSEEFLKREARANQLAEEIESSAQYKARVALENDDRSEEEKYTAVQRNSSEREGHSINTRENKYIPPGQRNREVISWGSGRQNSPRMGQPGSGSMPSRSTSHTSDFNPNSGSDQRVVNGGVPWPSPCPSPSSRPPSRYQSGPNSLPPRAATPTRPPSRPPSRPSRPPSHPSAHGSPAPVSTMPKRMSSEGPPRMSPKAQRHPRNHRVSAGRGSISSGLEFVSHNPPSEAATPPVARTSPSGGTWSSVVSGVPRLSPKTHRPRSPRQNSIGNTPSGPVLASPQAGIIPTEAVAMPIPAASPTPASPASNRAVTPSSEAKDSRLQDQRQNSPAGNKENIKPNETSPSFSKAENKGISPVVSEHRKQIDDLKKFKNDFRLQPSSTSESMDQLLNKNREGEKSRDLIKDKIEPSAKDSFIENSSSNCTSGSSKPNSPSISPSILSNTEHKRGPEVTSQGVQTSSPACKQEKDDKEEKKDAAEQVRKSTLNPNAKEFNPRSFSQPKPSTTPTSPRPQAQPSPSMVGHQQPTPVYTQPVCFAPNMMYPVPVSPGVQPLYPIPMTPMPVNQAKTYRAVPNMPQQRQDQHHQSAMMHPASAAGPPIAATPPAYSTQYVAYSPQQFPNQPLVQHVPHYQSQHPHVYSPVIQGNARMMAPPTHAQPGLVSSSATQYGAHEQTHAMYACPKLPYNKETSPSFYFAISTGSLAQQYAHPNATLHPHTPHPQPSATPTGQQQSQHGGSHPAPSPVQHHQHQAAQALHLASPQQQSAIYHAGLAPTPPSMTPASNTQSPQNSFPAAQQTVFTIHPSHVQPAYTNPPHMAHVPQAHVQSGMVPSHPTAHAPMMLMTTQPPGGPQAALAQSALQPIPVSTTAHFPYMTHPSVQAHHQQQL", "experiment": "qHTS for Inhibitors of ATXN expression.", "format": "functional"}
{"smiles": "C=CCOc1c(Br)cc(C2C3=C(CCCC3=O)N(C)C3=C2C(=O)CCC3)cc1OCC", "Potency": "inactive"}
{"smiles": "N=c1c(C(=O)NCC2CCCO2)cc2c(=O)n3ccccc3nc2n1C1CCCC1", "note": "(stereo unspecified)", "Potency": "inactive"}
{"smiles": "CC(C)c1ccccc1OCCCN1CCCC1", "Potency": "inactive"}
{"smiles": "COc1ccc(-c2csc(NC(=O)CCNC(=O)c3ccco3)n2)cc1OC", "Potency": "inactive"}
{"smiles": "O=C(c1ccc(Cl)cc1)C(CN1CCCCC1)c1ccccc1", "note": "(stereo unspecified)", "Potency": "31.6 µM (active)"}
{"smiles": "CCCN(CCC)Cc1c(C(=O)N/N=C/C(C)=C\\c2ccco2)nnn1-c1nonc1N", "Potency": "25.1 µM (active)"}
{"smiles": "CNC(=O)c1cc2c(=O)n3cccc(C)c3nc2n(C(C)C)c1=N", "Potency": "inactive"}
{"smiles": "O=C(CCCCl)Oc1ccc2cc(-c3ccc4ccccc4n3)c(=O)oc2c1", "Potency": "inactive"}
{"smiles": "Cc1ccc(C(=O)O)cc1N1C(=O)c2cccc3c([N+](=O)[O-])ccc(c23)C1=O", "Potency": "inactive"}
{"smiles": "COc1cc(/C=C(\\C#N)c2ccccn2)ccc1OCc1ccccc1", "Potency": "inactive"}
{"smiles": "CCn1nc(NC(=O)c2ccco2)c2cc3ccccc3nc21", "Potency": "inactive"}
{"smiles": "O=C1N=C(N2CCCCC2)S/C1=C\\c1ccc(Br)cc1", "Potency": "inactive"}
{"smiles": "COc1cccc(CNc2nc(NCc3cccs3)nc3ccsc23)c1", "Potency": "39.8 µM (active)"}
{"smiles": "O=[N+]([O-])c1cc(S(=O)(=O)N2CCCCCC2)ccc1F", "Potency": "35.5 µM (active)"}
{"smiles": "CCCCn1nc(NC(=O)CC)c2cc3cc(OC)ccc3nc21", "Potency": "inactive"}
{"smiles": "Oc1ccccc1C=NN=Cc1c(O)ccc2ccccc12", "Potency": "inactive"}
{"smiles": "Cn1c(=O)c(=O)n(C)c2cc(S(=O)(=O)CCC(=O)NCc3ccccc3)ccc21", "Potency": "inactive"}
{"smiles": "Nc1c(C(=O)N/N=C/c2ccc(F)cc2)oc2nc(-c3ccccc3)cc(-c3ccco3)c12", "Potency": "inactive"}
{"smiles": "O=C(CSc1cn(CCNC(=O)c2cccc(C(F)(F)F)c2)c2ccccc12)Nc1ccc2c(c1)OCCO2", "Potency": "35.5 µM (active)"}
{"smiles": "O=C(NCCOc1ccccc1)c1ccccc1Cl", "Potency": "inactive"}
{"smiles": "CN(Cc1ccc(Cl)s1)C(=O)CCl", "Potency": "23.8 µM (active)"}
{"smiles": "COc1ccc(C(=O)C(CN2CCCC2)c2ccccc2)cc1", "note": "(stereo unspecified)", "Potency": "28.2 µM (active)"}
{"smiles": "CC(Oc1cccc(Cl)c1)C(=O)Nc1nc(-c2ccccn2)cs1", "note": "(stereo unspecified)", "Potency": "39.8 µM (active)"}
{"smiles": "CC1=CC(C)(C)Nc2ccc(OC(=O)CCN3C(=O)c4ccccc4C3=O)cc21", "Potency": "25.1 µM (active)"}
{"smiles": "CCNc1nc(SCC(N)=O)nc2sc3c(c12)CCN(C)C3", "Potency": "inactive"}
{"smiles": "CCc1nnc(NC(=O)c2sc3nc4c(cc3c2N)CCCCC4)s1", "Potency": "inactive"}
{"smiles": "Cc1cccc(NC(=O)c2nc[nH]c2C(=O)N[C@@H](C)c2ccccc2)c1", "Potency": "28.2 µM (active)"}
{"smiles": "O=C(Nc1ccc(NC(=O)C2CC2)nc1)c1cnccn1", "Potency": "inactive"}
{"smiles": "CC(C)c1ccc(C2=CC(c3ccc(C(C)C)cc3)n3nnnc3N2)cc1", "note": "(stereo unspecified)", "Potency": "inactive"}
{"smiles": "COc1ccc(CCC(C)NCc2ccc(F)cc2)cc1", "note": "(stereo unspecified)", "Potency": "inactive"}
{"smiles": "CC(C)C(N)c1csc(NC(=O)Nc2cccc(C(F)(F)F)c2)n1", "note": "(stereo unspecified)", "Potency": "35.5 µM (active)"}
{"smiles": "CCO/C=C1/C(=O)N(c2ccc(OC)cc2)C(=O)c2ccccc21", "Potency": "inactive"}
{"smiles": "COC(=O)C1=CN(C2CC2)C=C(C(=O)OC)C1c1ccc(C(=O)OC)cc1", "Potency": "inactive"}
{"smiles": "NNc1nc(-c2ccccc2)c2ccccc2n1", "Potency": "inactive"}
{"smiles": "Cc1ccccc1NC(=O)c1cc(S(=O)(=O)N2CCCCC2)ccc1N1CCOCC1", "Potency": "inactive"}
{"smiles": "COc1ccc(CN(CCC(c2ccccc2)c2ccc(OC(C)C)cc2)C(=O)CCl)cc1OC", "note": "(stereo unspecified)", "Potency": "6.31 µM (active)"}
{"smiles": "CC(C)Cn1c([N+](=O)[O-])nc2c1c(=O)[nH]c(=O)n2C", "Potency": "29.9 µM (active)"}
{"smiles": "COc1ccc(-c2cc(C(=O)Nc3cc(S(N)(=O)=O)ccc3C)c3ccccc3n2)cc1OC", "Potency": "inactive"}
{"smiles": "C=CCNC(=S)N/N=C/c1ccc(-c2ccc(OC)cc2)o1", "Potency": "inactive"}
{"smiles": "O=C(C1CCN(c2ncnc3c2nc2n3CCCCC2)CC1)N1CCN(c2ccc(F)cc2)CC1", "Potency": "22.4 µM (active)"}
{"smiles": "O=C(C[C@H]1C[C@H](C(=O)N2CCOCC2)[C@@]2(CCC3CCCC3)c3[nH]c4cc(-c5ccco5)ccc4c3CCN2C1=O)NCCN1CCOCC1", "Potency": "35.5 µM (active)"}
{"smiles": "Cc1cc(O)nc2nc3ccccc3n12", "Potency": "inactive"}
{"smiles": "COCCNC(=O)Cc1c(C)c2c(cc(C)c3c(C)coc32)oc1=O", "Potency": "inactive"}
{"smiles": "N#Cc1c(N)n(-c2cccc(Cl)c2)c2nc3ccccc3nc12", "Potency": "inactive"}
{"smiles": "Cc1[nH]c2ccccc2c1C(c1ccccc1)c1cccs1", "note": "(stereo unspecified)", "Potency": "39.8 µM (active)"}
{"smiles": "O=C(NC(=S)N1CCN(c2ccc(Cl)cc2[N+](=O)[O-])CC1)c1cccs1", "Potency": "17.8 µM (active)"}
{"smiles": "CN(Cc1ccccc1)c1ccc(C(CC(N)=O)NC(=O)Cc2ccc(Br)cc2)cc1[N+](=O)[O-]", "note": "(stereo unspecified)", "Potency": "35.5 µM (active)"}
{"smiles": "CCN(CC)C(=O)C1=C(C)N(Cc2ccc(C(C)(C)C)cc2)C(=O)C(CC(=O)NC(c2ccccc2)c2ccccc2)C1", "note": "(stereo unspecified)", "Potency": "28.2 µM (active)"}
{"smiles": "COc1ccc(-c2[nH]c(-c3ccc4c(c3)OCO4)nc2-c2ccccc2)cc1", "Potency": "44.7 µM (active)"}
{"smiles": "O=C(NN=C1CCCC1)c1[nH]c2ccc(Cl)cc2c1-c1ccccc1", "Potency": "inactive"}
{"smiles": "Cc1cc(S(=O)(=O)NC2CC(C)(C)NC(C)(C)C2)c(Cl)cc1Cl", "Potency": "inactive"}
{"smiles": "O=C1CCCC(O)=C1Sc1cc(Cl)c(Cl)cc1Cl", "Potency": "inactive"}
{"smiles": "COC(=O)c1c(C(=O)OC)c2c(-c3ccccc3)cc3cccc1n32", "Potency": "inactive"}
{"smiles": "CC(C)c1ccc(C(=O)N2CCN(c3cnn(C)c(=O)c3Cl)CC2)cc1", "Potency": "inactive"}
{"smiles": "CCOC(=O)c1c(CSc2ccccc2)n(C)c2cc(Br)c(OCC(O)CNC(CO)(CO)CO)cc12", "note": "(stereo unspecified)", "Potency": "25.1 µM (active)"}
{"smiles": "COCCn1c(SC2CCCCC2=O)nnc1-c1ccncc1", "note": "(stereo unspecified)", "Potency": "inactive"}
{"smiles": "COc1ccccc1Nc1nc2cc(C)ccc2cc1C#N", "Potency": "inactive"}
{"smiles": "COc1ccc(N2C(=O)c3cccc4c(N(C)CCO)ccc(c34)C2=O)cc1", "Potency": "inactive"}
{"smiles": "O=C(OCCN1C(=O)c2cccc3c(N4CCOCC4)ccc(c23)C1=O)c1ccc(Cl)cc1", "Potency": "inactive"}
{"smiles": "COC(=O)c1ccc(NC(=O)CS(=O)(=O)c2ccccc2)cc1", "Potency": "inactive"}
{"smiles": "CC1(Cc2ccccc2Cl)C(=O)Nc2cc(-c3ccccc3Cl)ccc21", "note": "(stereo unspecified)", "Potency": "39.8 µM (active)"}
